From PubChem
12-LOX inh – inhibitors of human 12S-lipoxygenase ALOX12 | hit rate 1.1% among 580,000 | purified 12hLO, xylenol orange hydroperoxide absorbance | AID 1671190 | Potency, µM (titrated, usually from 108 µM), actives largely listed as inhibitors | P18054
Target sequence (P18054 whole entry, looked up): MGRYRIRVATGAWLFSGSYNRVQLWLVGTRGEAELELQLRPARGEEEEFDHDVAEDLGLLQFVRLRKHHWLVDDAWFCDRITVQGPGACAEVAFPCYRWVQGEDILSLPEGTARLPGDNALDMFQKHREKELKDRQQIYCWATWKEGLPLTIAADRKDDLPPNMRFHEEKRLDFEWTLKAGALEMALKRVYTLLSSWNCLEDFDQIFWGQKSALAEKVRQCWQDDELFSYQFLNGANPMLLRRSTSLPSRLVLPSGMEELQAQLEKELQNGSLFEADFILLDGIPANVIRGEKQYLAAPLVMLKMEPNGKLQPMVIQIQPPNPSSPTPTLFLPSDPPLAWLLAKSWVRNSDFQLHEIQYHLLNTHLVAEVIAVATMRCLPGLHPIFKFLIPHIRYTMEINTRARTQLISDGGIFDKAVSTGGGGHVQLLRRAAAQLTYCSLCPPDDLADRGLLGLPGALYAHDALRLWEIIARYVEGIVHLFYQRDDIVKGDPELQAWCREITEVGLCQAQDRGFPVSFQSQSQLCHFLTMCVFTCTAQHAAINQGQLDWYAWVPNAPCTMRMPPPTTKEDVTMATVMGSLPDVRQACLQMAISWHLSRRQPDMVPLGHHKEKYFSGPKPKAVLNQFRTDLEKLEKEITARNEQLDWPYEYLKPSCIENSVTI
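Purified human 12hLO (150 nM final) in 25 mM Hepes, 0.01% Triton X-100, pH 7.0 was preincubated 15 min at room temperature with compound. Then 40 uM arachidonic acid was added, 30 min. Hydroperoxide was read by Fe-XO absorbance ratio 573/405 nm.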
DT40 TDP1 CPT – DT40-hTDP1 cell growth loss with CPT; hit rate 12% among 420,000; Potency, µM (top dose mostly 46.2 µM), actives largely listed as inhibitors; chicken DT40 Tdp1-/-;hTDP1 cells + 20 nM CPT, ATP luminescence, 48 h; AID 686979; also: nearly all actives have a fitted effect of over 55% in size
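Chicken DT40 Tdp1-/- cells stably complemented with human TDP1 were seeded at 400 cells/well in medium containing 20 nM camptothecin, exposed to pin-transferred compounds, and grown at 37 °C for at least 48 hr. Viability was read as ATP luminescence.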
HT1080NT lethal – kills 2HG-producing HT-1080-NT fibrosarcoma cells. HT-1080-NT fibrosarcoma viability, CellTiter-Glo ATP luminescence, 48 h. Potency, µM (top dose mostly 46.1 µM), hits mostly cytotoxic. hit rate 1.6% among 360,000. AID 686970;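 also: NT is the 2HG producing partner of a matched IDH1 knockdown line; nearly all actives have a fitted effect of over 55% in size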
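HT-1080-NT fibrosarcoma cells (2HG-overproducing), 750 cells/well in RPMI with 5% FBS, dosed after 2 h and incubated 48 h at 37C. CellTiter-Glo luminescence normalized to DMSO and no-cell wells; concentration-response curves fitted and classed.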
HT1080 IDH1KD tx – kills HT-1080 cells with IDH1 knockdown | HT-1080 IDH1 knockdown viability, ATP luminescence, 48 h | hit rate 2% among 360,000 | AID 686971 | Potency, µM (titrated, usually from 46.1 µM), most hits filed as cytotoxic
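In this qHTS, HT-1080 cells depleted of IDH1 are exposed for 48 h at 37 °C to compound titrations. Toxicity is scored from CellTiter-Glo luminescence, with DMSO as full viability and medium alone as none.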
IL1B secr inh – blocks inflammasome-driven IL-1 beta release. activity change, % at 57.5 µM. hit rate 4.7% among 360,000. THP-1 LPS/ATP IL-1B secretion, AlphaLISA, 16 h; hits give low values. AID 743279; in the data active = activity change below about -50%; inconclusive = mostly about -30% to -49%
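THP-1 cells pretreated 1 hr with compounds (up to 57.5 uM final), then stimulated with LPS (250 ng/mL final) plus ATP (1.25 mM final); secreted IL-1B measured by AlphaLISA after 16 hr, decreased signal indicating inhibition.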
TDP1 cell noCPT – qHTS for Inhibitors of human tyrosyl-DNA phosphodiesterase 1 (TDP1): qHTS in cells in absence of CPT | DT40 Tdp1-/- hTDP1 cells, no CPT, ATP luminescence, 48 h | Potency, µM (highest dose often 46.2 µM), hits mostly inhibitors | hit rate 15% among 420,000 | AID 686978, 2013; also: nearly all actives have a fitted effect of over 55% in size
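Growth of hTDP1-complemented DT40 Tdp1-knockout cells is measured by ATP luminescence after at least 48 hr compound exposure at 37 °C, with DMSO substituting for the 20 nM CPT used in the parallel screen.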
Numbers stand for hits; – = inactive; ? = inconclusive; · = not tested or not shown. This is one part of a sample in which hits are shown more often than they occur. Unless noted, calls follow the shape of the dose curve; as a rule, active = well fitted curve in the direction sought with a large enough effect; inconclusive = small, poorly fitted or top-dose-only effect, or another doubt; inactive = no such curve, though single readings can be large; an effect the other way counts as inactive or inconclusive.

SMILES	12-LOX inh	DT40 TDP1 CPT	HT1080NT lethal	HT1080 IDH1KD tx	IL1B secr inh	TDP1 cell noCPT
COc1ccc(N(C)C(=O)c2cc3c(Cl)nc4ccccc4c3s2)cc1	–	?	–	–	-68	21µM
Clc1ccc(C2=NN(c3ccccc3)C(c3ccco3)C2)cc1 (stereo unspecified)	–	–	–	–	–	–
CCn1c(=O)c(CCC(=O)N2CCN(c3ccccn3)CC2)c(C)c2c(C)nn(-c3ccccc3)c21	–	16µM	?	–	–	21µM
COc1ccccc1OC1(C(=O)O)CCN(Cc2ccccc2F)CC1	–	·	·	·	·	·
CC(C)NC(=O)Nc1ccc2c(c1)C(=O)N([C@H](C)CO)C[C@H](C)[C@@H](CN(C)S(=O)(=O)c1ccccc1)O2	–	–	–	–	–	–
COc1ccc(CCn2c(=S)[nH]c3cc(C(=O)NCc4ccco4)ccc3c2=O)cc1OC	·	20.6µM	?	–	–	16.4µM
COc1ccc(Nc2ccc([N+](=O)[O-])cc2[N+](=O)[O-])cc1	–	–	–	–	–	–
Cc1ccc(Cl)cc1-n1ncc2c(NC3CCCCCC3)ncnc21	?	21µM	·	·	·	21µM
COCCCNc1nc2c(c(=O)n(C)c(=O)n2C)n1Cc1ccc(Cl)c(Cl)c1	–	·	·	·	·	·
O=C(NCC1CC1)c1cc(C2CC2)nc2onc(C3CCCNC3)c12 (stereo unspecified)	–	·	·	·	·	·
C=CCSc1nnc(NC(=O)c2cc(=O)c3cc(CC)ccc3o2)s1	–	·	·	·	·	·
Cc1cccc(CNC(=O)CCC2CCN(S(=O)(=O)c3cccc(F)c3)CC2)c1	–	·	·	·	·	·
CCCSc1nnc(NC(=O)Nc2ccccc2)s1	–	?	–	–	–	16µM
COc1cc(C2c3c(-c4ccccc4O)n[nH]c3C(=O)N2CCO)ccc1OCCC(C)C (stereo unspecified)	–	·	·	·	·	·
CCCCN(CCCC)CC(O)COc1ccccc1C(=O)Nc1ccccc1 (stereo unspecified)	–	?	?	?	-96	?
CN(Cc1ccc(Cl)cc1)C(C(=O)NC1CC1)c1ccc(F)cc1 (stereo unspecified)	–	·	·	·	·	·
COc1cc(C(C)=O)ccc1OCCCN1CCC(Cc2ccccc2)CC1	?	?	?	?	-55.4	?
Cc1nc2cc(NC(C)C(=O)Nc3ccc(OC(F)(F)F)cc3)ccc2o1 (stereo unspecified)	–	·	·	·	·	·
COc1ccc(CCNc2ncnc3c2cnn3-c2cccc(Cl)c2)cc1	40µM	?	·	·	·	26µM
COc1ccc(CNC(=O)c2ccc3nc(C(C)C)oc3c2)cc1OC	?	23µM	·	·	·	?
Clc1nnc(N/N=C/c2ccccc2)c2ccccc12	–	?	?	?	–	?
Cc1ccccc1Cc1c(C)nc2nc(SCC(=O)NCCc3ccc(Cl)cc3)nn2c1C	–	16.4µM	·	·	·	?
O=C(O)c1ccccc1Nc1ccc([N+](=O)[O-])cc1	–	–	?	?	–	2.91µM
CC(C)C[C@H](NC(=O)c1nc[nH]c1C(=O)N[C@@H](CCCCNC(=O)OC(C)(C)C)C(=O)OC(C)(C)C)C(=O)OC(C)(C)C	–	21µM	?	?	–	21µM
COc1ccc(NC(=O)Nc2ccccc2C(N)=O)cc1	–	–	–	–	–	–
SMILES	12-LOX inh	DT40 TDP1 CPT	HT1080NT lethal	HT1080 IDH1KD tx	IL1B secr inh	TDP1 cell noCPT
Cc1cc(/C=N/NC(=O)c2ccoc2C)cc(C)c1O	–	–	–	–	–	–
O=C(CN1CCN(C/C=C/c2ccccc2)CC1)NCc1ccc(Cl)cc1	–	5.8µM	?	?	–	4.6µM
COc1ccccc1C1(CCN=Cc2ccc(N(C)C)cc2)CCOC(C)(C)C1 (stereo unspecified)	–	–	–	–	-64	–
CCOC(=O)c1ccc(NC(=O)CSc2nc3c(-c4ccccc4)c[nH]c3c(=O)n2CC)cc1	–	·	·	·	·	·
C#CCNC(=O)C(CCSC)NC(=O)c1ccc2ccccc2n1 (stereo unspecified)	–	·	·	·	·	·
CS(=O)(=O)c1ccc2nc(NC(=O)c3cccc([N+](=O)[O-])c3)sc2c1	–	–	–	–	–	18µM
Cc1nnc(NCc2ccc(F)cc2)c2c1nnn2Cc1ccccc1Cl	–	2.9µM	·	·	·	2.3µM
COc1ccccc1Cn1c(CNS(=O)(=O)c2ccc(CC(C)C)cc2)nc2cccnc21	–	21µM	·	·	·	13µM
CC(C)CC(=O)Nc1nc(-c2ccc(S(=O)(=O)N3CCOCC3)cc2)cs1	–	13µM	?	–	–	16.4µM
CCN1C(=O)[C@@H]2[C@@H](c3ccc(SC4CCCCC4)c(OC)c3)N3CCC[C@@]3(C(=O)OC)[C@@H]2C1=O	?	23µM	–	–	–	?
CC(Nc1nc(-c2ccccc2)nc2ccccc12)c1ccccc1 (stereo unspecified)	–	?	?	–	–	?
COc1cc([N+](=O)[O-])ccc1NC(=S)Nc1cc(C(=O)OC(C)C)cc(C(=O)OC(C)C)c1	?	29µM	–	?	–	?
COc1ccc2nc(-c3ccccc3)[nH]c2c1	–	?	–	–	–	?
CS(=O)(=O)c1ccc(OCC2(CNCc3ccc(F)c(F)c3)C[C@@H](O)[C@@H](O)C2)cc1 (stereo partly specified)	–	·	·	·	·	·
O=S(=O)(NCc1ccccc1Cl)c1ccc2c(c1)OCCO2	–	·	·	·	·	·
CNC(=O)c1cccc(NC(=O)c2ccccc2OCc2ccccc2)c1	–	?	–	–	–	?
CC1CCN(CCCOc2ccc(Cl)cc2Br)CC1	?	?	?	23µM	–	?
CCNC(=S)N=Nc1c(O)n(Cc2ccc(Cl)cc2)c2ccccc12	?	16µM	?	?	–	?
Cc1ccc(Cl)cc1NC(=O)C1CCN(c2nc3ccccc3n3cccc23)CC1	–	?	·	·	·	16µM
Oc1c(C(Nc2ccccn2)c2cccnc2)cc(Cl)c2cccnc12 (stereo unspecified)	?	4.6µM	?	?	–	5.2µM
COCCCNCCOCCOc1ccc(Cl)cc1C(C)(C)C	?	16.4µM	–	?	–	10.3µM
O=S(=O)(c1cc(Cl)ccc1Cl)N1CCc2ccccc21	–	?	–	–	–	?
Cn1c(=NC(=O)CS(=O)(=O)c2ccc(F)cc2)sc2ccccc21	–	–	–	–	–	?
Cc1ccc(C(=O)Nc2ccc(N3CCN(C(=O)c4ccco4)CC3)cc2)c(Cl)c1	–	?	–	–	?	13µM
O=C(COC(=O)c1cc2ccccc2[nH]1)NCc1ccccc1	–	·	·	·	·	·
